Results as given in PubChem BioAssay.
For part of these data: Entries with a potency or affinity are not part of this list. The source made the active and inactive calls.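 How the source made its calls, unless noted: active means membrane potential signal rise above negative control mean plus 3 SD in both duplicates, also active in the earlier TRPC4 screen; inactive means the rest.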

How the values were obtained:
[1] = tested on: TRPC4 beta (transient receptor potential cation channel C4), mouse; assay: activators of mouse TRPC4 channel, confirmation, cell-based, Fluo4 calcium, HEK293 TRPC4beta/mu-opioid, duplicates, 10 µM (AID 2426;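 active means fluorescence ratio normalized to control raised more than 50% in primary screen plus both repeat runs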;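 on activation: percent rise of integrated ratio over buffer wells lacking compound which define 0%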); conditions: Fluo4 calcium fluorescence, at 10 µM; active compounds read high
[2] = tested on: transient receptor potential cation channel C4 beta (TRPC4), mouse; assay: activators of mouse TRPC4 channel, confirmation, cell-based, second round, Fluo4, HEK293 TRPC4beta/mu-opioid, 1 µM (AID 2461;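 active means primary screen active and over 50% activation in each of two duplicate runs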;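 on activation: 0% = wells without test compound as baseline of integrated fluorescence ratio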); conditions: Fluo4 calcium fluorescence, at 1 µM; active compounds read high
[3] = tested on: TRPC4 (transient receptor potential cation channel C4 beta), mouse; assay: positive allosteric modulators of mouse TRPC4, confirmation, cell-based, second round, Fluo-4, HEK293 TRPC4beta/mu-opioid, 1 µM (AID 2554;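 active means primary screen hit whose fluorescence ratio, in both repeats, exceeds the weak agonist control mean by 3 SD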); conditions: DAMGO EC20, Fluo-4 calcium flux, at 1 µM; active compounds read high
[4] = tested on: TRPC4 beta (transient receptor potential cation channel C4), mouse; assay: positive allosteric modulators of mouse TRPC4, confirmation, cell-based, Fluo-4, HEK293 TRPC4beta/mu-opioid (AID 2555;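 active means primary screen hit whose calcium fluorescence ratio, in both repeats, exceeds the weak agonist control mean by 3 SD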); conditions: DAMGO EC20, Fluo-4 calcium flux, at 10 µM; active compounds read high
[5] = molecular target: Short transient receptor potential channel 4 (Mus musculus) (UniProt Q9QUQ5); assay: inhibitors of mouse TRPC4 channel, confirmation, cell-based, Fluo4, HEK293 TRPC4beta/mu-opioid (AID 2636;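 active means calcium signal cut by more than 3 SD below the full-agonist control yet still positive, in both repeats and the earlier primary screen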); conditions: DAMGO, Fluo4 calcium flux, at 10 µM; active compounds read high
[6] = molecular target: Short transient receptor potential channel 4 (Mus musculus) (UniProt Q9QUQ5); assay: inhibitors of mouse TRPC4 channel, confirmation, cell-based, second round, Fluo4, HEK293 TRPC4beta/mu-opioid, 1 µM (AID 2637;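 active means calcium signal ratio cut to more than 3 SD under the fully stimulated control mean yet still positive, in both repeats and the primary screen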); conditions: Fluo4 calcium flux, DAMGO, at 1 µM; active compounds read high
[7] = molecular target: Short transient receptor potential channel 4 (Mus musculus) (UniProt Q9QUQ5); assay: mouse TRPC4 channel activators, dose response, cell-based, HEK293 TRPC4/mu-opioid, Fluo-4 calcium (AID 434937;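 active means primary screen activator hit with a dose response curve and TRPC4 channel activation at any tested dose; inactive means no activation, no dose response, or not a primary hit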)
[8] = molecular target: Short transient receptor potential channel 4 (Mus musculus) (UniProt Q9QUQ5); assay: TRPC4 positive allosteric modulators, dose response, cell-based, HEK293 TRPC4/mu-opioid, Fluo-4 calcium, EC20 DAMGO (AID 434941;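 active means earlier screen potentiator hit that boosts the TRPC4 ion channel at some dose, with a dose response; inactive means no potentiation, no dose response, or not a prior hit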;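 further: calcium entry triggered by an EC20 dose of DAMGO at the co-expressed mu-opioid receptor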)
[9] = molecular target: Short transient receptor potential channel 4 (Mus musculus) (UniProt Q9QUQ5); assay: mouse TRPC4 channel inhibitors, dose response, cell-based, HEK293 TRPC4/mu-opioid, Fluo-4 calcium (AID 434942;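 active means primary screen inhibitor hit that blocks the TRPC4 channel at some tested dose, yielding a dose curve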)
[10] = molecular target: Short transient receptor potential channel 6 (Mus musculus) (UniProt Q61143); assay: inhibition of mouse TRPC6 channel, confirmation, selectivity assay for TRPC4 inhibitor project, cell-based, HEK293, membrane potential dye, duplicate (AID 434948;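 active means active in primary screen and both duplicates, each dropping signal beyond three positive-control SD with fluorescence still positive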); conditions: HEK293 TRPC6, membrane potential dye fluorescence, at 10 µM, stimulated with maximal-effect acetylcholine; active compounds read high
[11] = molecular target: Short transient receptor potential channel 6 (Mus musculus) (UniProt Q61143); assay: activation of mouse TRPC6 channel, confirmation, selectivity assay for TRPC4 activator project, cell-based, HEK293, membrane potential dye, duplicate (AID 434950); conditions: HEK293 TRPC6, membrane potential fluorescence, at 10 µM; active compounds read high;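 on activation: 0% = buffer only wells and 100% = acetylcholine maximal-effect wells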
[12] = molecular target: Short transient receptor potential channel 6 (Mus musculus) (UniProt Q61143); assay: TRPC6 potentiation by TRPC4 potentiator hits, confirmation, selectivity assay for TRPC4 potentiator project, HEK293 cells, membrane potential dye, duplicate (AID 434952;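 active means compound raising the membrane signal above positive-control mean plus 3 SD in both repeats, and a primary screen hit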); conditions: HEK293 TRPC6, membrane potential dye fluorescence, at 10 µM, maximal acetylcholine added after compound; active compounds read high
[13] = molecular target: Short transient receptor potential channel 4 (Mus musculus) (UniProt Q9QUQ5); assay: calcium flux activators in TRPC4/5HT1a cells, counter-screen for TRPC4 activator project, cell-based, second counter screen, HEK293 TRPC4/5HT1a, Fluo-4 (AID 434977;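 active means calcium signal rise above buffer-control mean plus 5 SD in both duplicates, and also a hit in the primary screen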;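 on activation: plate controls were assay buffer for no effect and maximal serotonin response for full effect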); conditions: Fluo-4 calcium flux, at 10 µM; active compounds read high
[14] = calcium flux inhibitors in TRPC4/5HT1a cells, confirmation, counter-screen for TRPC4 inhibitor project, cell-based, second counter screen, HEK293 TRPC4/5HT1a, Fluo-4 (AID 434978;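 active means primary screen active whose calcium signal fell more than 3 SD beyond the full-serotonin control mean in both duplicate plates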;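 on outcome: serotonin given first at submaximal then at maximal dose after compound preincubation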); conditions: Fluo-4 calcium flux, at 10 µM, serotonin added to trigger calcium flux; active compounds read high
[15] = tested on: TRPC4 (mouse), co-expressed with 5HT1a in HEK293; assay: calcium flux potentiators in TRPC4/5HT1a cells, confirmation, counter-screen for TRPC4 potentiator project, cell-based, second counter screen, HEK293 TRPC4/5HT1a, Fluo-4 (AID 434979;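 active means signal rise over 3 SD above mean of control wells given weak agonist, in both repeats and first screen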); conditions: Fluo-4 calcium flux, at 10 µM, serotonin added at its EC20 dose; active compounds read high
[16] = calcium flux activation in mu-opioid HEK293 cells, confirmation, counter-screen for TRPC4 activator project, cell-based, HEK293 mu-opioid receptor line (AID 449723;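 active means hit in primary screen, with calcium signal over 5 SD above buffer well mean in both duplicates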;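 further: counter screen cells carry the mu-opioid receptor alone and lack TRPC4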); conditions: Fluo-4 calcium fluorescence, at 10 µM; active compounds read high
[17] = calcium flux enhancement in mu-opioid HEK293 cells, confirmation, counter-screen for TRPC4 allosteric potentiator project, cell-based, HEK293 mu-opioid receptor line (AID 449724;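 active means calcium signal rise more than 3 SD above the low-dose agonist control mean, in both duplicate plates and the primary screen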); conditions: Fluo-4 calcium flux, at 10 µM, compound added before EC20 DAMGO stimulus; active compounds read high

Chain of Short transient receptor potential channel 4 (Mus musculus) (Q9QUQ5 whole entry, looked up): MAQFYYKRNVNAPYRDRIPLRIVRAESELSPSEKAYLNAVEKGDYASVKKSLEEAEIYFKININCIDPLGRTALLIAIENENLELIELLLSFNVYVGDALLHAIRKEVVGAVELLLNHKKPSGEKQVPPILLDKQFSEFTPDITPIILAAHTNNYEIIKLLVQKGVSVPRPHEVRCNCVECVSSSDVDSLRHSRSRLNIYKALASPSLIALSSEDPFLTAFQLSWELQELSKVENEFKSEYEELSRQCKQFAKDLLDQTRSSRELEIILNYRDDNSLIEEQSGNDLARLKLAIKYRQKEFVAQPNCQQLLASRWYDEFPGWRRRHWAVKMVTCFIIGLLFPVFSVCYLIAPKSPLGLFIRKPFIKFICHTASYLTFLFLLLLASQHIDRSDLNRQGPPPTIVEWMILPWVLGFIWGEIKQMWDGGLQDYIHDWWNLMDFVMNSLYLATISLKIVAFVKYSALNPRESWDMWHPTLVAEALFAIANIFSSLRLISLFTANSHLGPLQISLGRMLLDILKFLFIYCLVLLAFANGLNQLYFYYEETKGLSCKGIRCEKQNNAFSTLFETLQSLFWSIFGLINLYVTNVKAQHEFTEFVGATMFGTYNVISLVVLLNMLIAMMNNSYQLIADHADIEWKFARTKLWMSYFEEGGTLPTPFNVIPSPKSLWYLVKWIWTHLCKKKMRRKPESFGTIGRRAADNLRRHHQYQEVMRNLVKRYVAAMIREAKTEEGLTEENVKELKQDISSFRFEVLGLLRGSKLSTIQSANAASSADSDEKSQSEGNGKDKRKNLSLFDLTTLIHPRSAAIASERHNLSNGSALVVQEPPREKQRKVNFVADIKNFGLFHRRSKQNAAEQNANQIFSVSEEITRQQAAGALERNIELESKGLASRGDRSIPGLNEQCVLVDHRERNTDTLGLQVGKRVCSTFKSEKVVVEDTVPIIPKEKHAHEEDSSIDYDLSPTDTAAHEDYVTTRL
Chain of Short transient receptor potential channel 6 (Mus musculus) (Q61143 whole entry, looked up): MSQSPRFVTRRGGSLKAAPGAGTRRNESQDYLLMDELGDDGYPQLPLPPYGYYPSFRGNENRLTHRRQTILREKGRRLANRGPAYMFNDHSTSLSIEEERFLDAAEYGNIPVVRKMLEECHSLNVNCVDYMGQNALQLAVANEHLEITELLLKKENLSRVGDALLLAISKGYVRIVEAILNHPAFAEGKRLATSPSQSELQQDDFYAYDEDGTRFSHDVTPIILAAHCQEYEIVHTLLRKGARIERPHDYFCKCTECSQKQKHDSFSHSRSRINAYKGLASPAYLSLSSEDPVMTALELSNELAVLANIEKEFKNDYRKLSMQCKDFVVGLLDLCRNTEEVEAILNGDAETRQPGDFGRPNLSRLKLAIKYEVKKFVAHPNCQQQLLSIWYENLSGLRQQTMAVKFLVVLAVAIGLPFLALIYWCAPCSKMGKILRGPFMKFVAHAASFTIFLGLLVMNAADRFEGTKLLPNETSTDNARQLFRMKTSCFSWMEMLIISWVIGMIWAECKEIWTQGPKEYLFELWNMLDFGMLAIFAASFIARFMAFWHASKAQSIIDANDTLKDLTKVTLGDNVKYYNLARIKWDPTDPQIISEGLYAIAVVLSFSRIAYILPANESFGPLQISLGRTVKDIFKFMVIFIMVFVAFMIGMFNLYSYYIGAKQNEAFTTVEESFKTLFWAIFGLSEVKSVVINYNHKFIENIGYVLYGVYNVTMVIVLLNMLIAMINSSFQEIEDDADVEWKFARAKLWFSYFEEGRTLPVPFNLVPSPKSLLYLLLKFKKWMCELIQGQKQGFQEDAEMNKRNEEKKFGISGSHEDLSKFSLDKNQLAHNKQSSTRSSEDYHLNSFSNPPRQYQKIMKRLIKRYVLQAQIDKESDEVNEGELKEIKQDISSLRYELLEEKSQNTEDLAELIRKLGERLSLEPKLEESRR

C=CCOc1ccc(CN(C)Cc2nc3cc(C(F)(F)F)ccc3c(=O)[nH]2)cc1
inactive: outcome [1] | outcome [2] | outcome [3] | outcome [4] | outcome [5] | outcome [6] | outcome [7] | outcome [8] | outcome [9] | outcome [10] | outcome [11] | outcome [12] | outcome [13] | outcome [14] | outcome [16] | outcome [17]
active: potentiation [15] 10.9%

O=c1c2ccccc2nc(SCc2nc3ccccc3s2)n1CCCO
inactive: outcome [1] | outcome [2] | outcome [3] | outcome [4] | outcome [5] | outcome [6] | outcome [7] | outcome [8] | outcome [9] | outcome [10] | outcome [11] | outcome [12] | outcome [13] | outcome [14] | outcome [15] | outcome [16] | outcome [17]

CCOc1ccc2ccccc2c1/C=N/NC(=O)c1cc(C)[nH]n1
inactive: outcome [1] | outcome [2] | outcome [3] | outcome [4] | outcome [5] | outcome [6] | outcome [7] | outcome [8] | outcome [9] | outcome [10] | outcome [11] | outcome [12] | outcome [13] | outcome [14] | outcome [15] | outcome [16] | outcome [17]

N=c1c2c3c(sc2ncn1Cc1ccccc1)CCCC3
inactive: outcome [1] | outcome [2] | outcome [3] | outcome [4] | outcome [5] | outcome [6] | outcome [7] | outcome [8] | outcome [9] | outcome [10] | outcome [11] | outcome [12] | outcome [13] | outcome [14] | outcome [15] | outcome [16] | outcome [17]

CN(C)CCCNc1nc(N)c([N+](=O)[O-])c(NCc2ccccc2)n1
inactive: outcome [1] | outcome [2] | outcome [3] | outcome [4] | outcome [5] | outcome [6] | outcome [7] | outcome [8] | outcome [9] | outcome [10] | outcome [11] | outcome [12] | outcome [13] | outcome [14] | outcome [15] | outcome [16] | outcome [17]

CCN(CCCNC(=O)CCCOc1cc(=O)n(C)c2ccccc12)Cc1ccccc1
inactive: outcome [1] | outcome [2] | outcome [3] | outcome [4] | outcome [5] | outcome [6] | outcome [7] | outcome [8] | outcome [9] | outcome [10] | outcome [11] | outcome [12] | outcome [13] | outcome [14] | outcome [16] | outcome [17]
active: potentiation [15] 16.1%

CCOC(=O)c1c(NC(=O)COC(=O)CCOc2ccc(OCC)cc2)sc(C(=O)N(C)C)c1C
active: potentiation [3] 22% | potentiation [4] 32% | potentiation [15] 81.1%
inactive: outcome [1] | outcome [2] | outcome [5] | outcome [6] | outcome [7] | outcome [8] | outcome [9] | outcome [10] | outcome [11] | outcome [12] | outcome [13] | outcome [14] | outcome [16] | outcome [17]

CCOc1ccc(NS(=O)(=O)c2ccc(NC(=S)NC(=O)CC(C)C)cc2)cc1
inactive: outcome [1] | outcome [2] | outcome [3] | outcome [5] | outcome [6] | outcome [7] | outcome [8] | outcome [9] | outcome [10] | outcome [11] | outcome [12] | outcome [13] | outcome [14] | outcome [16] | outcome [17]
active: potentiation [4] 15% | potentiation [15] 6.51%

CCOc1ccc(OCC(O)CNC2CCN(Cc3ccccc3)CC2)cc1 (stereo not given)
inactive: outcome [3] | outcome [4] | outcome [6] | outcome [7] | outcome [8] | outcome [9] | outcome [12] | outcome [15] | outcome [16] | outcome [17]
active: activation [1] 144% | activation [2] 94% | inhibition [5] 36% | inhibition [10] 34.5% | activation [11] 83% | activation [13] 35.4% | inhibition [14] 25.6%

COc1ccccc1NC(=O)CSc1n[nH]c(-c2ccccn2)n1
inactive: outcome [1] | outcome [2] | outcome [3] | outcome [4] | outcome [5] | outcome [6] | outcome [7] | outcome [8] | outcome [9] | outcome [10] | outcome [11] | outcome [12] | outcome [13] | outcome [14] | outcome [15] | outcome [16] | outcome [17]

Cc1cc(C)nc(NNS(=O)(=O)c2ccc(F)c(Cl)c2)n1
inactive: outcome [1] | outcome [2] | outcome [3] | outcome [4] | outcome [5] | outcome [6] | outcome [7] | outcome [8] | outcome [9] | outcome [10] | outcome [11] | outcome [12] | outcome [13] | outcome [14] | outcome [16] | outcome [17]
active: potentiation [15] 6.83%

O=C(OCC(=O)N1CCOCC1)c1cccc(S(=O)(=O)N2CCCc3ccccc32)c1
active: potentiation [15] 10.2%
inactive: outcome [1] | outcome [2] | outcome [3] | outcome [4] | outcome [5] | outcome [6] | outcome [7] | outcome [8] | outcome [9] | outcome [10] | outcome [11] | outcome [12] | outcome [13] | outcome [14] | outcome [16] | outcome [17]

CN1CCN(Cc2nc3ccccc3n2C)CC1CCO (stereo not given)
active: potentiation [15] 9.01%
inactive: outcome [1] | outcome [2] | outcome [3] | outcome [4] | outcome [5] | outcome [6] | outcome [7] | outcome [8] | outcome [9] | outcome [10] | outcome [11] | outcome [12] | outcome [13] | outcome [14] | outcome [16] | outcome [17]

COc1ccc(-n2cc(CNCc3cnc4ccccn34)c(-c3cccc(F)c3)n2)cc1
inactive: outcome [1] | outcome [2] | outcome [3] | outcome [4] | outcome [5] | outcome [6] | outcome [7] | outcome [8] | outcome [9] | outcome [10] | outcome [11] | outcome [12] | outcome [13] | outcome [14] | outcome [15] | outcome [16] | outcome [17]

CN(C)CCCNC(=O)/C=C/c1ccc(OCc2c(F)cccc2Cl)cc1
active: potentiation [15] 16.2%
inactive: outcome [1] | outcome [2] | outcome [3] | outcome [4] | outcome [5] | outcome [6] | outcome [7] | outcome [8] | outcome [9] | outcome [10] | outcome [11] | outcome [12] | outcome [13] | outcome [14] | outcome [16] | outcome [17]
